# Reference: article PMC7862700, “An all-to-all approach to the identification of sequence-specific readers for epigenetic DNA modifications on cytosine”
# Experiments:
# Assay in all cases: DAPPL (digital affinity profiling via proximity ligation, sequencing); 10 mM Tris-HCl pH 7.5, 50 mM NaCl, 1 mM DTT, 4% glycerol, room temperature, 30 min; GST-TFs on glutathione beads, 16-mer random dsDNA library, 0.1% formaldehyde crosslink after washing; high values mean tight binding
# [1] = target: T1, FLI1 (Homo sapiens, UniProt Q01543 1-452); settings: protein: recombinant; tags: N-terminal GST; dsDNA, one strand shown
# T1 sequence: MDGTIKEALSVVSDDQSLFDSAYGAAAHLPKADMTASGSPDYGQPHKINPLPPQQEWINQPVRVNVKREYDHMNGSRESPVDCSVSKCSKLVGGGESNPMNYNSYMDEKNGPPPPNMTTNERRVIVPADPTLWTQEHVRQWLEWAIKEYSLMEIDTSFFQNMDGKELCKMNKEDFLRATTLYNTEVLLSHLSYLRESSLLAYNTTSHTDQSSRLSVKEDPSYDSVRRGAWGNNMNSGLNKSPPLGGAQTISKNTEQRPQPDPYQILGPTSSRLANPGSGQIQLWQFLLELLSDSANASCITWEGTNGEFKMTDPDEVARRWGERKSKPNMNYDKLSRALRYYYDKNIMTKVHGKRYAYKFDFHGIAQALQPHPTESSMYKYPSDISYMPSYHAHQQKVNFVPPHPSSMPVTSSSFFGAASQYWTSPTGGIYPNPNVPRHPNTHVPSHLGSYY
# Summary of the method: (§1)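 Sequencing on an Illumina NextSeq500 followed washing, crosslinking with 0.1% formaldehyde, proximity ligation (BsaI/T4 ligase, 1 h, 37 °C) and PCR amplification of pools that had been incubated for 30 min at room temperature with 200 nmole of a random double-stranded 16-mer DNA library in Tris/NaCl/DTT/glycerol buffer. Each pool held DNA-barcoded human transcription factors, expressed in yeast as GST fusions and captured on glutathione beads, plus a tag-only sample. Binding signal is a hexamer's read frequency for a factor divided by its frequency in the tag-only sample.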
# [2] = target: T2, ELK1 (Homo sapiens, UniProt P19419 1-428); settings: protein: recombinant; tags: N-terminal GST; dsDNA, one strand shown
# T2 sequence: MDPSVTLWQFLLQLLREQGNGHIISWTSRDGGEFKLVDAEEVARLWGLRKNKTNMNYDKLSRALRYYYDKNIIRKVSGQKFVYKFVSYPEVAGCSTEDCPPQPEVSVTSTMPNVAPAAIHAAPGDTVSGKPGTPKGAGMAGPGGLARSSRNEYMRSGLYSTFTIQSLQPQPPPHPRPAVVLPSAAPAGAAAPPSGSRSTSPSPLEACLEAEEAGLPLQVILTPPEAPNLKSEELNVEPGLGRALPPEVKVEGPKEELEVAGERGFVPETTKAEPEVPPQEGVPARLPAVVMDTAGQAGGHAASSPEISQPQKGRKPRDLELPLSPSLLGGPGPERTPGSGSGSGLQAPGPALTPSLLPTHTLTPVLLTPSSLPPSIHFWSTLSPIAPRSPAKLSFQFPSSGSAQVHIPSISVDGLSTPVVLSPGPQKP
# Summary of the method: as §1
# [3] = target: T3, GABPA (Homo sapiens, UniProt Q06546 1-454); settings: protein: recombinant; tags: N-terminal GST; dsDNA, one strand shown
# T3 sequence: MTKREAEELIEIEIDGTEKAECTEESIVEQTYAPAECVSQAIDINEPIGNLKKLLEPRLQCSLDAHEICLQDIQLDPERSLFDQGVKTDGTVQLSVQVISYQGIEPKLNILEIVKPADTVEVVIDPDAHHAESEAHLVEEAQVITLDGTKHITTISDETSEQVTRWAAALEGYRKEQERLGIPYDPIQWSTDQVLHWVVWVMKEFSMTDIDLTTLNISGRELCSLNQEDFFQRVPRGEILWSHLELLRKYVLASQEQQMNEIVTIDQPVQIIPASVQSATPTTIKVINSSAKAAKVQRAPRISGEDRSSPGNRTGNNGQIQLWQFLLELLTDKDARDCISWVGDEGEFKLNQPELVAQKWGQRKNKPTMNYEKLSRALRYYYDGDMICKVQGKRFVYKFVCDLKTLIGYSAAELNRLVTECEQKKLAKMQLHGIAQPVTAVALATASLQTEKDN
# Summary of the method: as §1
# [4] = target: T4, ERG (Homo sapiens, UniProt P11308 1-479); settings: protein: recombinant; tags: N-terminal GST; dsDNA, one strand shown
# T4 sequence: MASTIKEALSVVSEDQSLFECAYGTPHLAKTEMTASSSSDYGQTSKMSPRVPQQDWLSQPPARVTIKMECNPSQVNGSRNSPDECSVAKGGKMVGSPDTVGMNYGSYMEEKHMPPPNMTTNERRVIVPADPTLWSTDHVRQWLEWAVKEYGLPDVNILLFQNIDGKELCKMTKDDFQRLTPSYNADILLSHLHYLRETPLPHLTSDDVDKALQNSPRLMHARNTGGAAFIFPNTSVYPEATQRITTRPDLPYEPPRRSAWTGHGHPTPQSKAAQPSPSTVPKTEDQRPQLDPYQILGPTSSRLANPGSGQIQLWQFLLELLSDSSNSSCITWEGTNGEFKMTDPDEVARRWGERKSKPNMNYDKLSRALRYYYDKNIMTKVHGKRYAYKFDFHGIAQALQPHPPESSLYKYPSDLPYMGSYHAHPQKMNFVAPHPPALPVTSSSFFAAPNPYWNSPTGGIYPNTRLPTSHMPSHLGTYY
# Summary of the method: as §1
# [5] = target: ELF1 (Homo sapiens, UniProt P32519 1-619); settings: protein: recombinant; tags: N-terminal GST; dsDNA, one strand shown
# Summary of the method: as §1
# [6] = target: T5, EHF (Homo sapiens, UniProt Q9NZC4 1-300); settings: protein: recombinant; tags: N-terminal GST; dsDNA, one strand shown
# T5 sequence: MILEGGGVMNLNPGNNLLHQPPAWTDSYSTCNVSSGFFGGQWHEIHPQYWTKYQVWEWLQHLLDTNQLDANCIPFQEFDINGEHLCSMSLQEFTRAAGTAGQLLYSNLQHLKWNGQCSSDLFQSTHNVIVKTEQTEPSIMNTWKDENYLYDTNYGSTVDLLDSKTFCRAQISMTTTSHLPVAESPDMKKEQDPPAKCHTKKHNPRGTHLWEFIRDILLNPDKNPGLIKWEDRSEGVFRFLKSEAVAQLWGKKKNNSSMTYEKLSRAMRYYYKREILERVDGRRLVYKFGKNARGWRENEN
# Summary of the method: as §1
# [7] = target: SPI1 (Homo sapiens, UniProt P17947 1-270); settings: protein: recombinant; tags: N-terminal GST; dsDNA, one strand shown
# Summary of the method: as §1
# [8] = target: SPIB (Homo sapiens, UniProt Q01892 1-262); settings: protein: recombinant; tags: N-terminal GST; dsDNA, one strand shown
# Summary of the method: as §1
# [9] = target: T6, ELK3 (Homo sapiens, UniProt P41970 1-407); settings: protein: recombinant; tags: N-terminal GST; dsDNA, one strand shown
# T6 sequence: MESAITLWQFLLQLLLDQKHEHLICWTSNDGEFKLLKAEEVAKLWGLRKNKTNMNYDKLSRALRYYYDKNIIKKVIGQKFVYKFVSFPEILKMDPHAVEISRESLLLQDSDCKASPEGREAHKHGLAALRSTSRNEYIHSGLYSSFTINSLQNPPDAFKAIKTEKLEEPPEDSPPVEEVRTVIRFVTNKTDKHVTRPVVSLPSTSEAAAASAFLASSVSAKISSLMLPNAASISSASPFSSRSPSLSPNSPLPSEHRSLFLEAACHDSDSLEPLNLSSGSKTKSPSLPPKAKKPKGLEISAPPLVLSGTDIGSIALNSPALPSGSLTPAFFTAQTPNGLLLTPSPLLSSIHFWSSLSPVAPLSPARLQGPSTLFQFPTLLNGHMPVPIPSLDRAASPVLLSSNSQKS
# Summary of the method: as §1
# [10] = target: T7, FEV (Homo sapiens, UniProt Q99581 1-238); settings: protein: recombinant; tags: N-terminal GST; dsDNA, one strand shown
# T7 sequence: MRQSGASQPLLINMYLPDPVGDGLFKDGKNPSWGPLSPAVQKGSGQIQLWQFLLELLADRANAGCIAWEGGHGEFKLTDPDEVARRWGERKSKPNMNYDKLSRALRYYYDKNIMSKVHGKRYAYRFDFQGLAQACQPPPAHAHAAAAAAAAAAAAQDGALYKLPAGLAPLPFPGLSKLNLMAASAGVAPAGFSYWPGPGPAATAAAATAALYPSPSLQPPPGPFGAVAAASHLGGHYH
# Summary of the method: as §1
# [11] = target: ETV5 (Homo sapiens, UniProt P41161 1-510); settings: protein: recombinant; tags: N-terminal GST; dsDNA, one strand shown
# Summary of the method: as §1
# [12] = target: HSF1 (Homo sapiens, UniProt Q00613 1-529); settings: protein: recombinant; tags: N-terminal GST; chain copies: 3; dsDNA, one strand shown
# Summary of the method: as §1
# [13] = target: T8, SPIC (Homo sapiens, UniProt Q8N5J4 1-248); settings: protein: recombinant; tags: N-terminal GST; dsDNA, one strand shown
# T8 sequence: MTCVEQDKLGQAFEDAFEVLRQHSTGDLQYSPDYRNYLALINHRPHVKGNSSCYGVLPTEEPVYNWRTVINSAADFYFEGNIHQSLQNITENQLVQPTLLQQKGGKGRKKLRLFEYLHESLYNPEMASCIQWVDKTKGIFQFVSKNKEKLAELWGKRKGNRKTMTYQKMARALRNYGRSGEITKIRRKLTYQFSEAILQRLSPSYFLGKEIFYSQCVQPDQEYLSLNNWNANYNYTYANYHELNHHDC
# Summary of the method: as §1
# [14] = target: ELF4 (Homo sapiens, UniProt Q99607 1-663); settings: protein: recombinant; tags: N-terminal GST; dsDNA, one strand shown
# Summary of the method: as §1
# [15] = target: T9, ELK4 (Homo sapiens, UniProt P28324-2 1-405); settings: protein: recombinant; tags: N-terminal GST; dsDNA, one strand shown
# T9 sequence: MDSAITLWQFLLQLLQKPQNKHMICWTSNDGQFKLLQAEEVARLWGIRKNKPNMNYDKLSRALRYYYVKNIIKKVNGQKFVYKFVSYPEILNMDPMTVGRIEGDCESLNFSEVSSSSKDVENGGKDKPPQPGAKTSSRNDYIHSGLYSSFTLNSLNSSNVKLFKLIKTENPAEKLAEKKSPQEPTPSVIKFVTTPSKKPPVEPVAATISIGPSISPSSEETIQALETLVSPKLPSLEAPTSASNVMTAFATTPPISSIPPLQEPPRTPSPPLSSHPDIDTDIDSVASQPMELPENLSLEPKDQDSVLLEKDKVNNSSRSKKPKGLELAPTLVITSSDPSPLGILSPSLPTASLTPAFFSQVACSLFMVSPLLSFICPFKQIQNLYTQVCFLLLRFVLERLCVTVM
# Summary of the method: as §1
# [16] = target: T10, ETV2 (Homo sapiens, UniProt O00321 1-342); settings: protein: recombinant; tags: N-terminal GST; dsDNA, one strand shown
# T10 sequence: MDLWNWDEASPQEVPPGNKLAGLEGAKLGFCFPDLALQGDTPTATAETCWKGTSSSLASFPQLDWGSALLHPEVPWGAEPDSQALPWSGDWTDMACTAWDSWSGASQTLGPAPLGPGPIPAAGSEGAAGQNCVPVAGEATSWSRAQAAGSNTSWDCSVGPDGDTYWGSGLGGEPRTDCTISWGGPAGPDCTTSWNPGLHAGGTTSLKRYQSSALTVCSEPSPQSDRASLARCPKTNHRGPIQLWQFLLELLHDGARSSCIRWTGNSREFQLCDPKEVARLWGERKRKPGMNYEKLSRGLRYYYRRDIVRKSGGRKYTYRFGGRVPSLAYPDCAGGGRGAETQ
# Summary of the method: as §1
# [17] = target: T11, ELF3 (Homo sapiens, UniProt P78545 1-371); settings: protein: recombinant; tags: N-terminal GST; dsDNA, one strand shown
# T11 sequence: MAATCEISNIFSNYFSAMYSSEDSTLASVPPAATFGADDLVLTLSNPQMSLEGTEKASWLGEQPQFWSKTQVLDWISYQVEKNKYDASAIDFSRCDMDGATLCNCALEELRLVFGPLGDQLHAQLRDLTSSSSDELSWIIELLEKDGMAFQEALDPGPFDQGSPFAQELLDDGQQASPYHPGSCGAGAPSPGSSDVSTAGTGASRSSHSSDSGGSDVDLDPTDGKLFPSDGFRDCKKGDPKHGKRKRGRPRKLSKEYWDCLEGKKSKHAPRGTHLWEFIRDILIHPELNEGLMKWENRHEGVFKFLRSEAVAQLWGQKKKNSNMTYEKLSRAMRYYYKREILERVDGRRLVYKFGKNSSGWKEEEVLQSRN
# Summary of the method: as §1
# [18] = target: CRX (Homo sapiens, UniProt O43186 1-299); settings: protein: recombinant; tags: N-terminal GST; dsDNA, one strand shown
# Summary of the method: as §1
# [19] = target: ETV1 (Homo sapiens, UniProt P50549 1-477); settings: protein: recombinant; tags: N-terminal GST; dsDNA, one strand shown
# Summary of the method: as §1
# HSF1, sequence (Q00613 whole entry): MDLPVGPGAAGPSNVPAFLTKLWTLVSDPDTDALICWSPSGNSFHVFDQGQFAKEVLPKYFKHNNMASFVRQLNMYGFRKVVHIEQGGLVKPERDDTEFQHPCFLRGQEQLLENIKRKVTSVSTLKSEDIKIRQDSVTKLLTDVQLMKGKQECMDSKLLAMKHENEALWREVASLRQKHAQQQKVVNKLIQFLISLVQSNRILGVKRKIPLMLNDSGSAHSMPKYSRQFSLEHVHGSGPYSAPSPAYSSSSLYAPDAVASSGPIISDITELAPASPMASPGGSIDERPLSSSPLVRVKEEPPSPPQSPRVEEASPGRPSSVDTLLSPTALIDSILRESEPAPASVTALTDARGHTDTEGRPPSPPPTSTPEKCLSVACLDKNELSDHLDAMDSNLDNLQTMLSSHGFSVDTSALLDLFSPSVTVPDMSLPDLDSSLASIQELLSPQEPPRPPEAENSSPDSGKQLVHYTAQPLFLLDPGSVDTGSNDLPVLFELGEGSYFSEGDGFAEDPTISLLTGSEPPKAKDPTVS
# ETV5, sequence (P41161 whole entry): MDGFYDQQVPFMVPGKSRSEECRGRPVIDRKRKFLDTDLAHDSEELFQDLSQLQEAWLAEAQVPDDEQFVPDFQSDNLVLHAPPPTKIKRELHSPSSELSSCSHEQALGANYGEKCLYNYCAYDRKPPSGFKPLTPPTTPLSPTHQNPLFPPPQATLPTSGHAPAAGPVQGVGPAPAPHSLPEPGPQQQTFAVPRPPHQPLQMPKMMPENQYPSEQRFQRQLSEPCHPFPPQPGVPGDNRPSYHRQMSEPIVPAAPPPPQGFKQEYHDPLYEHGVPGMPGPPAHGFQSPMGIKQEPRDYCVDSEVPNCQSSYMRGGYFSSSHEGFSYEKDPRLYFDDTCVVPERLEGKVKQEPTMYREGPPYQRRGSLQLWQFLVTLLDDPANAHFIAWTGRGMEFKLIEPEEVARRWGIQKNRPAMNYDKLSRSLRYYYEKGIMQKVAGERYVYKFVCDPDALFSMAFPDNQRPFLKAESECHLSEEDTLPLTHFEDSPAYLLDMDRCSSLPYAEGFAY
# ETV1, sequence (P50549 whole entry): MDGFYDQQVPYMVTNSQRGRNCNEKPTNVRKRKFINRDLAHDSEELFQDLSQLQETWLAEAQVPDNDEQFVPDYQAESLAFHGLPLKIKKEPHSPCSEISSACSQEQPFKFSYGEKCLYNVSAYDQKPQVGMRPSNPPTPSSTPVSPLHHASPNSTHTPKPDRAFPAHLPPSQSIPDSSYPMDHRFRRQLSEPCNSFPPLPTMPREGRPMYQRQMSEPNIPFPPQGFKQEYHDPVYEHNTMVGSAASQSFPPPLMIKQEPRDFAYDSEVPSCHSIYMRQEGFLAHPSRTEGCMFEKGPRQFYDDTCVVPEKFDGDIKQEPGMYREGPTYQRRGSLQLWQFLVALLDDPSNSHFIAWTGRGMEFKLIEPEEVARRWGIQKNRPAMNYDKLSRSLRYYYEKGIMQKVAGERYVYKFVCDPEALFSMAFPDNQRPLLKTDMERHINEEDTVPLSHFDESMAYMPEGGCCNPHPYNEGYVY
# ELF1, sequence (P32519 whole entry): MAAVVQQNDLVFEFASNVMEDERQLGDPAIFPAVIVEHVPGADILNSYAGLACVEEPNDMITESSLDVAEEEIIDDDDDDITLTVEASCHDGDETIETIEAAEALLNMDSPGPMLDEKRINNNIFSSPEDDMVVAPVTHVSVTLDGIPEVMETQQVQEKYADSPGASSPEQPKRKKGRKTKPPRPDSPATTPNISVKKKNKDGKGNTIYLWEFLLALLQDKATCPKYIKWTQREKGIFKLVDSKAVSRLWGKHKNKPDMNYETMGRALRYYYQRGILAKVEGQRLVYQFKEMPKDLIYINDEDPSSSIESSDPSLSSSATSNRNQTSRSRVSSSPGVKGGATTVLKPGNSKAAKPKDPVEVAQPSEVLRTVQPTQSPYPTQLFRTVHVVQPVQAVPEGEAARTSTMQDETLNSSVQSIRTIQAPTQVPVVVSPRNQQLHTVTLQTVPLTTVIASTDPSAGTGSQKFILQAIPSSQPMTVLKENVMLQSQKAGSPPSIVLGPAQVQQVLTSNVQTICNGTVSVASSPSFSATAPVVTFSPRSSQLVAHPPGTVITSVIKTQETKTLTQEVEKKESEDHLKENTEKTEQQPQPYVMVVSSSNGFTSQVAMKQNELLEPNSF
# ELF4, sequence (Q99607 whole entry): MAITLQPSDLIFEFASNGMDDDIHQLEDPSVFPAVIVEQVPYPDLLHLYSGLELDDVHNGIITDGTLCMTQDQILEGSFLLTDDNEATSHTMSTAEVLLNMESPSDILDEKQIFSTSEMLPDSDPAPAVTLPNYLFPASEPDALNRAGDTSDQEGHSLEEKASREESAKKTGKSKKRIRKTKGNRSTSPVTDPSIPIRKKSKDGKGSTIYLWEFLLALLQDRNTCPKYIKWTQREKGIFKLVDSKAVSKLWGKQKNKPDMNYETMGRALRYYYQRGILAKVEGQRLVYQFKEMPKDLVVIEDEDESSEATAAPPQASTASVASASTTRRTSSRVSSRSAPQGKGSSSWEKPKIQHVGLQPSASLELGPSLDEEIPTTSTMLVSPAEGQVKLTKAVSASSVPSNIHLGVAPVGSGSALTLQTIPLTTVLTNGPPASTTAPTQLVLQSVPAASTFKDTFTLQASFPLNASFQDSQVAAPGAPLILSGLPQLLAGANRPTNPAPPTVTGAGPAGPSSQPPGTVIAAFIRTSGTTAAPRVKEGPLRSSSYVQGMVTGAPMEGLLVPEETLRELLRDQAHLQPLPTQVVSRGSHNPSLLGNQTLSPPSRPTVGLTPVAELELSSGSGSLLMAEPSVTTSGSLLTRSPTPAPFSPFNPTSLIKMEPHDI
# SPIB, sequence (Q01892 whole entry): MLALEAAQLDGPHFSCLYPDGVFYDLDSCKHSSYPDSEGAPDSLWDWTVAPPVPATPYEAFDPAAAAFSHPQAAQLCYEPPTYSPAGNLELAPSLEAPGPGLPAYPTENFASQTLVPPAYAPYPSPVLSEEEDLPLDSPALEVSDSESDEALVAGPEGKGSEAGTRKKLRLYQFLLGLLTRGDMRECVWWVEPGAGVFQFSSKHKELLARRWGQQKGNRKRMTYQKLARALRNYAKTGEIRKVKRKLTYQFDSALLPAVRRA
# CRX, sequence (O43186 whole entry): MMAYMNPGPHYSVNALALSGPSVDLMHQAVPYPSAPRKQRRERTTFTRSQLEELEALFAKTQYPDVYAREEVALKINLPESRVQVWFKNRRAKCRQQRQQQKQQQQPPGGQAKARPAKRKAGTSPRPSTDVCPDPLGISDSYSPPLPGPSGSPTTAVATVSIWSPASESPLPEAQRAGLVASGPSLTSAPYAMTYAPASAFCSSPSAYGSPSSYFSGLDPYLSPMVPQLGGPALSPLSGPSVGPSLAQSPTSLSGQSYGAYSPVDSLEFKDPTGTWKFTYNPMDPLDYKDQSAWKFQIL
sequence,measurement,setting,value
TCGACA,binding signal,[1],"1.38 fold enrichment (6-mer frequency, TF over GST control)"
same,binding signal,[2],"1.27 fold enrichment (6-mer frequency, TF over GST control)"
same,binding signal,[3],"1.43 fold enrichment (6-mer frequency, TF over GST control)"
same,binding signal,[4],"1.35 fold enrichment (6-mer frequency, TF over GST control)"
same,binding signal,[5],"1.38 fold enrichment (6-mer frequency, TF over GST control)"
same,binding signal,[6],"1.21 fold enrichment (6-mer frequency, TF over GST control)"
same,binding signal,[7],"1.28 fold enrichment (6-mer frequency, TF over GST control)"
same,binding signal,[8],"1.25 fold enrichment (6-mer frequency, TF over GST control)"
same,binding signal,[9],"1.35 fold enrichment (6-mer frequency, TF over GST control)"
same,binding signal,[10],"1.3 fold enrichment (6-mer frequency, TF over GST control)"
same,binding signal,[11],"1.32 fold enrichment (6-mer frequency, TF over GST control)"
same,binding signal,[12],"1.38 fold enrichment (6-mer frequency, TF over GST control)"
same,binding signal,[13],"1.28 fold enrichment (6-mer frequency, TF over GST control)"
same,binding signal,[14],"1.43 fold enrichment (6-mer frequency, TF over GST control)"
same,binding signal,[15],"1.42 fold enrichment (6-mer frequency, TF over GST control)"
same,binding signal,[16],"1.19 fold enrichment (6-mer frequency, TF over GST control)"
same,binding signal,[17],"1.23 fold enrichment (6-mer frequency, TF over GST control)"
same,binding signal,[18],"1.19 fold enrichment (6-mer frequency, TF over GST control)"
same,binding signal,[19],"1.4 fold enrichment (6-mer frequency, TF over GST control)"
